RPL19A-GFP yeast: alters RPL19A-GFP fluorescence in TOR pathway yeast screen | AID 2025 | S. cerevisiae RPL19A-GFP strain, flow cytometry, 3 h; hits give low values | percent response vs DMSO, % at 10 µM | 330,000 compounds, 0.3% hits;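 active means percent response vs DMSO below 50%; inconclusive means fewer than 70 events counted for the yeast strain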;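 further: median channel GFP fluorescence of the barcoded RPL19A-GFP strain; ratio of sample median GFP to plate DMSO average so 100% = DMSO; lower means less RPL19A-GFP as with rapamycin TOR inhibition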
CIT2-GFP yeast: alters CIT2-GFP fluorescence in TOR pathway yeast screen | S. cerevisiae CIT2-GFP strain, flow cytometry, 3 h; 100 means same as DMSO wells | GFP response vs DMSO, % at 10 µM | 320,000 compounds, 0.065% hits | AID 2029;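 active means GFP response relative to DMSO above a set limit, near the screen mean plus 3 SD, cut at about 150% in these data; inconclusive means Fewer than 70 cells measured for a yeast strain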;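 further: ratio of well median GFP fluorescence to mean of DMSO wells on the plate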
MEP2-GFP yeast: yeast TOR pathway MEP2-GFP modulation | S. cerevisiae MEP2-GFP strain, flow cytometry GFP, 3 h; 100% = DMSO control level | GFP response vs DMSO, % at 10 µM | 330,000 compounds, 0.51% hits;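 active means GFP response versus DMSO above a set limit, roughly screen mean plus 3 SD, cut at about 180% in these data; inconclusive means fewer than 70 cells counted for a yeast strain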;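 further: median GFP fluorescence of the barcode-gated MEP2-GFP cells per well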
AGP1 TOR yeast: modulators of TOR pathway AGP1-GFP in S. cerevisiae; S. cerevisiae AGP1-GFP multiplex flow cytometry, 3 h; GFP as percent of DMSO wells; GFP response vs DMSO, % at 10 µM; 320,000 compounds, 0.02% hits; AID 2066;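 active means GFP response relative to DMSO above a set limit, near screen average plus 3 SD, cut at about 150% in these data; inconclusive means fewer than 70 cells counted for the yeast strain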;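 further: median GFP channel fluorescence of the gated AGP1 strain per well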
LAP4-GFP MLPCN: yeast TOR pathway LAP4-GFP modulation; GFP response vs DMSO, % at 10 µM; 320,000 compounds, 0.34% hits; S. cerevisiae LAP4-GFP multiplex, flow cytometry GFP, 3 h; median GFP as percent of DMSO wells; AID 2023;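 active means GFP response vs DMSO above a set limit, about the screen mean plus 3 SD, cut at about 150% in these data; inconclusive means under 70 cell events counted for the yeast strain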
Numbers without * were called inactive; [ ] = dose if it differs, or a comment. Only some compounds are listed: those with a hit (about 0.92% of all), similar ones and a draw of the others.

For CCOC(=O)c1c(C)[nH]c(C)c1C(=O)COC(=O)c1cc2ccccc2cc1O the results were RPL19A-GFP yeast 112, CIT2-GFP yeast 154*, MEP2-GFP yeast 152, AGP1 TOR yeast 104 and LAP4-GFP MLPCN 127.
For COc1cc(OC)cc(-c2c(-c3cccs3)c3cc(-c4ccn[nH]4)ccc3n2C)c1 the results were RPL19A-GFP yeast 97, CIT2-GFP yeast 84, MEP2-GFP yeast 95, AGP1 TOR yeast 96 and LAP4-GFP MLPCN 95.
Screening O=C(NC1CCCCC1)c1ccc2snnc2c1 returned RPL19A-GFP yeast 37*[may fluoresce violet], CIT2-GFP yeast inconclusive, MEP2-GFP yeast 364*[may fluoresce violet], AGP1 TOR yeast inconclusive and LAP4-GFP MLPCN 79.
For COc1cccc(/C=c2\sc3nc(-c4cccs4)nn3c2=O)c1OC the results were RPL19A-GFP yeast 114, CIT2-GFP yeast 113, MEP2-GFP yeast 105, AGP1 TOR yeast 117 and LAP4-GFP MLPCN 113.
`Cc1nn(-c2ccccc2)c(Cl)c1/C=N/NC(=O)c1ccncc1` gave RPL19A-GFP yeast 95 and MEP2-GFP yeast 91.
COc1ccccc1N1CCN(CC(O)c2c(C)[nH]c3ccccc23)CC1 (configuration not stated) was read as RPL19A-GFP yeast 104, CIT2-GFP yeast 100, MEP2-GFP yeast 108, AGP1 TOR yeast 102 and LAP4-GFP MLPCN 100.
For O=C(CCC(=O)N1CCOc2ccc(Cl)cc21)NCc1ccccc1 the results were RPL19A-GFP yeast 115, CIT2-GFP yeast 107, MEP2-GFP yeast 103, AGP1 TOR yeast 117 and LAP4-GFP MLPCN 109.
For COc1ccccc1OCC(=O)Sc1ccc(C)cc1 the results were RPL19A-GFP yeast 93, CIT2-GFP yeast 93, MEP2-GFP yeast 97, AGP1 TOR yeast 98 and LAP4-GFP MLPCN 159*.
`COc1cc(CCC(=O)OCC(=O)N2CCc3ccccc32)cc(OC)c1OC` gave RPL19A-GFP yeast 112, CIT2-GFP yeast 102, MEP2-GFP yeast 109, AGP1 TOR yeast 102 and LAP4-GFP MLPCN 100.
COc1ccccc1-c1nnc(SCC(=O)N2CCOCC2)n1-c1ccccc1 was read as RPL19A-GFP yeast 95, CIT2-GFP yeast 103, MEP2-GFP yeast 100, AGP1 TOR yeast 99 and LAP4-GFP MLPCN 98.
Screening COc1ccc(C(=O)Nc2ccc(N3CCCC3)cc2)cc1 returned RPL19A-GFP yeast 95, CIT2-GFP yeast 90, MEP2-GFP yeast 99, AGP1 TOR yeast 97 and LAP4-GFP MLPCN 105.
Screening CSc1ccc(/C=N/NC(=O)c2cccc(O)c2)cc1 returned RPL19A-GFP yeast 62, CIT2-GFP yeast inconclusive, MEP2-GFP yeast 188*[may fluoresce violet], AGP1 TOR yeast 24 and LAP4-GFP MLPCN 97.
For O=[N+]([O-])/C=C/c1c(OCc2ccccc2)ccc2ccccc12 the results were RPL19A-GFP yeast 92, CIT2-GFP yeast 81, MEP2-GFP yeast 92, AGP1 TOR yeast 88 and LAP4-GFP MLPCN 181*.
O=c1cc(-c2ccc(F)cc2)oc2ccccc12 was read as RPL19A-GFP yeast 95, CIT2-GFP yeast 99, MEP2-GFP yeast 97, AGP1 TOR yeast 91 and LAP4-GFP MLPCN 99.
CC(C)CC(NC(=O)C1CCC(C)CC1)C(=O)Nc1ccc2c(c1)OCCO2 (configuration not stated) was read as RPL19A-GFP yeast 99, CIT2-GFP yeast 105, MEP2-GFP yeast 97, AGP1 TOR yeast 103 and LAP4-GFP MLPCN 99.
O=c1oc(-c2ccccc2F)nc2c1cnn2-c1ccccc1 was read as RPL19A-GFP yeast 99, CIT2-GFP yeast 96, MEP2-GFP yeast 103, AGP1 TOR yeast 101 and LAP4-GFP MLPCN 103.
For CCC(CC)c1nc(C(N)=O)c2[nH]c(=O)n(-c3ccc(OC)c(OC)c3)c2n1 the results were RPL19A-GFP yeast 47*[may fluoresce violet], CIT2-GFP yeast inconclusive, MEP2-GFP yeast 601*[may fluoresce violet], AGP1 TOR yeast inconclusive and LAP4-GFP MLPCN 126.
Cc1ccc(NC(=O)c2cc(-c3ccc4c(c3)OCO4)on2)cc1C was read as RPL19A-GFP yeast 104, CIT2-GFP yeast 106, MEP2-GFP yeast 106, AGP1 TOR yeast 104 and LAP4-GFP MLPCN 101.
For N=c1c(C(=O)NC2CCCC2)cc2c(=O)n3ccccc3nc2n1CCCN1CCOCC1 the results were RPL19A-GFP yeast 51, CIT2-GFP yeast inconclusive, MEP2-GFP yeast 184*[may fluoresce violet], AGP1 TOR yeast inconclusive and LAP4-GFP MLPCN 74.
For CN1CCN(S(=O)(=O)c2ccc(NC(=O)c3ccc(Br)o3)cc2)CC1 the results were RPL19A-GFP yeast 21*[may fluoresce violet], CIT2-GFP yeast inconclusive, MEP2-GFP yeast 394*[may fluoresce violet], AGP1 TOR yeast inconclusive and LAP4-GFP MLPCN 76.
For CC(C)CNc1nc(N)c([N+](=O)[O-])c(NC2CCCCC2)n1 the results were RPL19A-GFP yeast 102, CIT2-GFP yeast 107, MEP2-GFP yeast 101, AGP1 TOR yeast 109 and LAP4-GFP MLPCN 103.
`CCOc1cc(C(=O)Nc2nnc(S(=O)(=O)N3CCOCC3)s2)cc(OCC)c1OCC` gave RPL19A-GFP yeast 14*[may fluoresce violet], CIT2-GFP yeast inconclusive, MEP2-GFP yeast 210*[may fluoresce violet], AGP1 TOR yeast inconclusive and LAP4-GFP MLPCN 65.
For COc1ccc(NC(=O)Cn2nnc(C(=O)NCc3ccco3)c2N)cc1 the results were RPL19A-GFP yeast 22*[may fluoresce violet], CIT2-GFP yeast inconclusive, MEP2-GFP yeast 134, AGP1 TOR yeast inconclusive and LAP4-GFP MLPCN 80.
`CC(=O)c1cc(C#N)c(SCc2ccccc2)nc1C` gave RPL19A-GFP yeast 56, CIT2-GFP yeast inconclusive, MEP2-GFP yeast 184*[may fluoresce violet] and LAP4-GFP MLPCN 101.
Screening COc1cccc(C2Nc3ccccc3NC3=C2C(=O)CC(C)(C)C3)c1OC (configuration not stated) returned RPL19A-GFP yeast 94, CIT2-GFP yeast 111, MEP2-GFP yeast 100, AGP1 TOR yeast 98 and LAP4-GFP MLPCN 73.
Screening O=S(=O)(c1ccc(NC(=S)N/N=C/c2cccc(Oc3ccccc3)c2)cc1)N1CCOCC1 returned RPL19A-GFP yeast 113, CIT2-GFP yeast 170*, MEP2-GFP yeast 165, AGP1 TOR yeast 111 and LAP4-GFP MLPCN 127.
For O=C(c1cccc(COc2ccc(Cl)cc2Cl)c1)N1CCN(c2ccccn2)CC1 the results were RPL19A-GFP yeast 91, CIT2-GFP yeast 87, MEP2-GFP yeast 101, AGP1 TOR yeast 89 and LAP4-GFP MLPCN 162*.
For Clc1ccc(-n2cccc2)cn1 the results were RPL19A-GFP yeast 116, CIT2-GFP yeast 185*, MEP2-GFP yeast 172, AGP1 TOR yeast 103 and LAP4-GFP MLPCN 120.
For O=C(Nc1ccc(Cl)cc1)C1=Cc2ccccc2OC1 the results were RPL19A-GFP yeast 103, CIT2-GFP yeast 110, MEP2-GFP yeast 102, AGP1 TOR yeast 99 and LAP4-GFP MLPCN 104.

Assay outcomes (PubChem BioAssay)
